Measurements taken from the supplement of paper PMC6555819.

Columns and labels:
Test in all cases: PBM binding z-score (relative to random genomic background probes); higher = stronger binding; sequences stand for … in GC…GCGATTGACAGCGTAGAATGAAGG
[1] = system: FXR:RXRa (NR concentration 270 nM, RXRa partner concentration 90 nM)
Outline: (§1)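 Random background probes are the reference for binding z-scores. These scores derive from regression-normalized fluorescence on custom Agilent 4×180K protein-binding microarrays incubated 1 h with ligand-free nuclear receptor dimers. Binding was detected with antibodies against each partner (one per run).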

[2] = system: LXRa:RXRa (NR concentration 270 nM, RXRa partner concentration 90 nM)
Outline: as §1

[3] = system: LXRa homodimer (NR concentration 270 nM)
Outline: as §1

[4] = system: LXRb:RXRa (NR concentration 270 nM, RXRa partner concentration 90 nM)
Outline: as §1

[5] = system: LXRb homodimer (NR concentration 270 nM)
Outline: as §1

[6] = system: PPARa:RXRa (NR concentration 270 nM, RXRa partner concentration 90 nM)
Outline: as §1

[7] = system: PPARg:RXRa (NR concentration 180 nM, RXRa partner concentration 90 nM)
Outline: as §1

[8] = system: PPARg:RXRa 270nM:90nM, anti-RXR (NR concentration 270 nM, RXRa partner concentration 90 nM)
Outline: as §1

[9] = system: PPARg:RXRa 30nM:10nM, anti-RXR (NR concentration 30 nM, RXRa partner concentration 10 nM)
Outline: as §1

[10] = system: PPARg:RXRa 90nM:30nM, anti-RXR (NR concentration 90 nM, RXRa partner concentration 30 nM)
Outline: as §1

| Sequence | PBM binding z-score [1] | PBM binding z-score [2] | PBM binding z-score [3] | PBM binding z-score [4] | PBM binding z-score [5] | PBM binding z-score [6] | PBM binding z-score [7] | PBM binding z-score [8] | PBM binding z-score [9] | PBM binding z-score [10] |
| --- | --- | --- | --- | --- | --- | --- | --- | --- | --- | --- |
| AATACAGGGTCATCGTAAGCCAGAGTACGCACAG | 7.41 | 6.05 | 2.24 | 4.69 | 1.14 | 6.1 | 6.63 | 5.96 | 2.84 | 4.83 |
| CGTCCAAGGTCAGTAGGTCAGTGAAAGCGACGTG | 4.68 | 3.18 | 0.336 | 2.78 | 0.0496 | 5.1 | 6.2 | 6 | 2.74 | 4.9 |
| TTACCAAGGTGAAGCTCGTTGATCCCTCTGTAGA | 0.0851 | -0.0821 | -1.1 | -0.274 | -1.24 | 1.09 | -0.0345 | 0.378 | 0.125 | 0.429 |
| CCGACTGGGGCAGAAAGGTTACCAAACCATCCGG | 0.151 | 0.796 | -0.38 | 1.02 | -0.812 | 2.22 | 1.48 | 2.84 | 0.501 | 2.07 |
| CTCGAAAGGTCGTGTTCAGGTGAGTATACCAAAC | 4.67 | 3.64 | 0.232 | 3.31 | 0.113 | 4.76 | 2.42 | 3.38 | 0.878 | 2.07 |
| CCTACTGGGCCATTCAGAGTTCATTGATCATATG | 0.991 | 2.71 | 6.11 | 1.86 | -0.389 | 2.28 | 1.04 | 1.61 | 0.0346 | 0.782 |
| TCATATACGTAAAAGGTGAAAGTCGGTGTGGTAA | 1.58 | 1.77 | 0.215 | 1.7 | 0.467 | 2.81 | 1.68 | 3.88 | 4.6 | 4.19 |
| TTACCAAGGTGAGCTGAGGACGTTGATCCAACTC | 1.1 | -0.166 | -0.767 | -0.542 | -1.14 | 0.258 | -0.0163 | -0.267 | -0.263 | -0.212 |
| ATTTCTAGGTAAAGATAGTTCAGTGAATGCAAAT | 0.355 | 4.21 | 0.857 | 1.02 | 0.567 | 1.39 | 1.3 | 1.27 | 0.883 | 1.07 |
| GCAAACAGGTGAAACGCAGGTAACTCAGGGTGGC | -0.182 | -0.0525 | -0.463 | -0.425 | -0.88 | 0.919 | 0.672 | 0.158 | -0.786 | -0.33 |
| GCTATTAGTTGAAATGGCAACCGAATGATTCTCG | -0.365 | -0.424 | -0.152 | -0.394 | -0.166 | -0.14 | 0.344 | 0.398 | 0.213 | 0.114 |
| CCTTCTGGGCCAAAGGTCATTGATTCCAATGCTC | 4.88 | 5.18 | 4.15 | 5 | 1.15 | 6.61 | 11.3 | 10.2 | 10.6 | 11.4 |
| AATACAGGGTCACTAGGCCAAAGTAGGTACGAAT | 6.51 | 4.99 | 1.08 | 4 | 1.01 | 6.26 | 8.6 | 6.83 | 4.18 | 6.09 |
| TCGAGTAGGTTACCAATGGGGCATTCATCTTTCT | -0.000727 | 1.01 | -0.201 | 1.21 | -0.516 | 1.23 | 0.329 | 1.33 | 1.28 | 1.18 |
| GGAACGATGGCAAAGTTGATAGCATCTGTCGACG | -0.553 | -0.632 | -0.475 | -0.708 | -0.97 | 0.994 | 1.79 | 3.3 | 1.16 | 2.88 |
| ACAGACAGGTGATGAATGTAACTCAGGCTATCAT | -0.237 | -0.163 | 0.164 | 0.1 | -0.131 | 0.166 | 0.735 | -0.0666 | 0.338 | -0.0676 |
| CGTCAAAGTTCAGGGTAACGTAACAGAAAGCAGC | 4.15 | 3.51 | 1.23 | 2.3 | 0.634 | 3.48 | 3.14 | 3.57 | 1.26 | 2.42 |
| ATCGAAAGGTCGTAGGTGAGTATACCCACCCGAA | 5.3 | 4.31 | 0.335 | 3.11 | 0.812 | 5.14 | 4.11 | 4.56 | 1.68 | 3.46 |
| CCTTACCGGTCACGAGGTTATAGCACGACGAGCG | 2.69 | 3.04 | 2 | 2 | 0.699 | 2.85 | 2.12 | 2.07 | 0.437 | 1.06 |
| CGTCCCAGGTCAGCAGGTCAGTGAAAGCGACGTG | 3.56 | 2.34 | 0.419 | 1.95 | -0.0332 | 3.49 | 2.6 | 2.88 | 0.0912 | 1.51 |
| TCGAGGAGGTTAGGGGCATTCAGAATGGCGTCGA | 1.12 | 0.91 | -0.0426 | 1.71 | 0.134 | 1.94 | 0.354 | 1.08 | 1.19 | 1.09 |
| GCTGCTAGGACAACTGATGGTCAGCTAAAGCTCG | -0.547 | -0.859 | -0.672 | -1.14 | -1.05 | -1.94 | -0.0624 | -0.895 | -0.952 | -1.12 |
| GATACAGGGTCAGATAGAGGCCAGAGTATGGAAA | 4.95 | 3.16 | 0.138 | 3.03 | 0.456 | 4.58 | 3.32 | 3.11 | 1.18 | 2.09 |
| ACTAGTTGGTCAGCTGAGGTCACACATAATTCGG | 3.42 | 3.14 | 2.03 | 3.37 | 1.17 | 3.6 | 1.8 | 2.34 | 0.875 | 1.62 |
